From PubChem BioAssay
Activity calls are given as the source filed them.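 Rule for the calls, unless noted: active = visual image review flags a hit and inhibition of aggregation exceeds 20%; inconclusive = visual hit but inhibition at or below 20%; inactive = no hit on visual image review.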

What was measured:
[1] = inhibitors of TNFa-induced NFkB p65 translocation, primary screen, imaging, HUVEC, MLSMR starter and 10KST1 sets (AID 438;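 active = inhibition above 20% together with a positive visual image hit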;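 note: compound added about 3h40 before a 20 min TNFalpha stimulation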;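 for inhibition: signal is the nuclear over cytoplasmic p65 intensity ratio per well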); conditions: HUVEC TNFa-induced p65 nuclear translocation; cell count: measured here: nuclei count (cytotoxicity indicator), at 2.08 µM; inhibition: at 2 µM, stronger effect = higher value, 0% TNFa-plus-vehicle, 100% no-TNFa wells
[2] = inhibitors of mutant huntingtin aggregation, primary screen, imaging, exon1htt(103Q)mCFP cells, high-content imaging (AID 483); conditions: exon1htt(103Q)mCFP cell line, aggregate imaging, at 2 µM; inhibition of aggregation: stronger effect = higher value; nuclei count: measured here: cell count, toxicity;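 note: compound exposure lasted 3 days before fixation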;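 for nuclei count: percent of the per-plate median nuclei count of sample wells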
[3] = inhibitors of E-selectin induction by TNFa, primary screen, imaging, HUVEC, immunofluorescence, MLSMR starter and 10KST1 sets (AID 487;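 active = visually confirmed hit in the image check and inhibition above 20%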;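 for inhibition: signal is fraction of cell area covered by stained E-selectin grains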;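 for nuclei count: 100% = median nuclei count of all wells on the same plate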); conditions: HUVEC TNFalpha-induced E-selectin immunofluorescence imaging, at 2 µM; inhibition: stronger effect = higher value; nuclei count: measured here: cell number, toxicity
[4] = target: Voltage-gated potassium channel subunit beta-2 (Rattus norvegicus) (UniProt P62483); assay: KvBeta enzyme negative modulators, primary screen, biochemical, NADPH fluorescence (AID 622;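 active = fluorescence slope higher than the sample average by over 3 SD, cut at about -0.22 in these data, passing the limit was not always enough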;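 note: slope of raw intensity against log time taken from 70 to 1610 s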); conditions: recombinant KvBeta, 4-cyanobenzaldehyde reduction, at 10 µM, stronger effect = higher value
Sequence of Voltage-gated potassium channel subunit beta-2 (Rattus norvegicus) (P62483 whole entry, looked up): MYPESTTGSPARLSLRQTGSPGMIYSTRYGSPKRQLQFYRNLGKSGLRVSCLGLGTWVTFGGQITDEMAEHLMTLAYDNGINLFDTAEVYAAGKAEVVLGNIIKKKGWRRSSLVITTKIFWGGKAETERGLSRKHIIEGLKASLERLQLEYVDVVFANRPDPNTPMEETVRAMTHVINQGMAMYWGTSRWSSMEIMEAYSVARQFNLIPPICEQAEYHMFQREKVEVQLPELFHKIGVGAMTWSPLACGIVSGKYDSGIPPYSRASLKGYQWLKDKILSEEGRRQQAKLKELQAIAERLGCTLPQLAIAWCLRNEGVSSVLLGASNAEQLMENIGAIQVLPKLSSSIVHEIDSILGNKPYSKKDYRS

[5] = target: Voltage-gated potassium channel subunit beta-2 (Rattus norvegicus) (UniProt P62483); assay: KvBeta positive modulators, primary screen, biochemical, NADPH fluorescence (AID 623;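 active = NADPH fluorescence slope more negative than the mean of all samples by about 3 SD, 99.7% confidence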;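 note: fluorescence intensity change per second fitted from 20 to 320 s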); conditions: Recombinant KvBeta, NADPH fluorescence decrease slope, 10 min; at 10 µM; stronger effect = lower value
[6] = target: Alpha-2C adrenergic receptor (Homo sapiens) (UniProt P18825); assay: modulators of alpha2C/GIRK thallium flux, primary screen, cell-based, HEK293 alpha2C/GIRK1/2 (AID 624;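 active = fluorescence slope after compound addition differing from the mean of all screened samples at 99.7% confidence, in either direction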;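 note: slope of fluorescence ratio to pre-addition baseline per second over 15 to 24 s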); conditions: thallium flux BTC fluorescence, at 10 µM, actives lie on both sides
Sequence of Alpha-2C adrenergic receptor (Homo sapiens) (P18825 whole entry, looked up): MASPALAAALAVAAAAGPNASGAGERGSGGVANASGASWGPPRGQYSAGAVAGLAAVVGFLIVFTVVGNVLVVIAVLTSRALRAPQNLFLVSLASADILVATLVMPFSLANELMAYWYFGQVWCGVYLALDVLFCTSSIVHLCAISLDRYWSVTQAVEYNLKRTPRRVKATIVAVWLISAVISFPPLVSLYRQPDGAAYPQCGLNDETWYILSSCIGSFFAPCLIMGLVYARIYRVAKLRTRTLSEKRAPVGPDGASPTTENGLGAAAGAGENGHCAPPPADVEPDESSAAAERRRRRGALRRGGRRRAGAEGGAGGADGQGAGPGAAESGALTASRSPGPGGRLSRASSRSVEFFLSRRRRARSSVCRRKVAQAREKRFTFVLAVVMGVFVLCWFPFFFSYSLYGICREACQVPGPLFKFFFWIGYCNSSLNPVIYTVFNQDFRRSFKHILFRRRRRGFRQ

[7] = inhibitors of Sendai virus-induced IRF3 signaling, primary screen, TLR/RLR signaling modifier project, cell-based, Sendai virus stimulus, luciferase, 10K MLSCN set (AID 602276;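 active = inhibition at or above 50% at 10 µM; inactive = inhibition below 50%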;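 note: firefly luciferase from ISG56 promoter only with Renilla not read in this screen; 0% = Sendai virus plus DMSO and 100% = medium plus DMSO without virus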); conditions: HEK293 RL24 IRF3 luciferase reporter, at 10 µM, stronger effect = higher value
[8] = inhibitors of poly I:C-induced TLR3 signaling, primary screen, cell-based, poly I:C stimulus, luciferase, 10K MLSCN set (AID 602277;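 active = inhibition of the reporter signal at or above 50%; inactive = inhibition below 50%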); conditions: HEK293-TLR3 RL24 IRF3 luciferase reporter, at 10 µM, stronger effect = higher value

| Structure (SMILES) | cell count [1] | inhibition [1] | inhibition of aggregation [2] | nuclei count [2] [%] | inhibition [3] | nuclei count [3] [%] | fluorescence slope [4] | NADPH fluorescence slope [5] | slope [6] | inhibition [7] | inhibition [8] |
| --- | --- | --- | --- | --- | --- | --- | --- | --- | --- | --- | --- |
| COc1ccc(S(=O)(=O)N2CCN(c3ccc(C)cc3C)CC2)cc1OC | 772 | -0.6% (inactive) | -17.1% (inactive) | 114 | -19.1% (inactive) | 123 | -0.544 (inactive) | -3.9e-05 (inactive) | 0.0076 (inactive) | 4.37% (inactive) | 13.8% (inactive) |
| CCC(C)NC(=O)c1cn(CC)c2ccc(S(=O)(=O)N(C)C)cc2c1=O (stereo not drawn) | 603 | -11.6% (inactive) | -11.6% (inactive) | 111 | -70.7% (inactive) | 125 | -0.376 (inactive) | 1.4e-05 (inactive) | 0.00604 (inactive) | 19.1% (inactive) | 29.7% (inactive) |
| C/C=C(\CS(=O)(=O)c1ccccc1)S(=O)(=O)c1ccccc1 | 167 | 2.2% (inactive) | 9.7% (inactive) | 101 | -49.3% (inactive) | 73 | -0.508 (inactive) | -1.7e-05 (inactive) | 0.00524 (inactive) | 19.1% (inactive) | 21.9% (inactive) |
| Cc1ccccc1NC(=O)CN1CCC(NC(=O)Nc2ccccc2)CC1 | 516 | -1.9% (inactive) | 25.9% (inactive) | 68 | -121% (inactive) | 93 | -0.292 (inactive) | -4.8e-05 (inactive) | 0.00566 (inactive) | 9.37% (inactive) | 9.34% (inactive) |
| c1cn(CC2(Cn3ccnc3)COC2)cn1 | 793 | -6.2% (inactive) | -13.4% (inactive) | 104 | -2.3% (inactive) | 105 | -0.614 (inactive) | -1.1e-05 (inactive) | 0.00589 (inactive) | 14.1% (inactive) | 17.6% (inactive) |
| COc1cc2c(cc1OC)-c1cc(Nc3ccc4c(c3)OCCO4)nc(=O)n1CC2 | 649 | -6.9% (inactive) | 0.9% (inactive) | 104 | 5.7% (inactive) | 128 | -0.41 (inactive) | -5.2e-06 (inactive) | 0.00445 (inactive) | 41.3% (inactive) | 44.1% (inactive) |
| O=C(C1CCCCC1)N1CCC(c2nc3c(nnn3Cc3ccccc3Cl)c(=O)[nH]2)CC1 | 372 | -1.5% (inactive) | -5.2% (inactive) | 110 | -144% (inactive) | 115 | -0.359 (inactive) | -4.8e-05 (inactive) | 0.00569 (inactive) | 11.3% (inactive) | 26.2% (inactive) |
| CC1(C)OC(=O)C(=CNC(CCC(N)=O)C(=O)O)C(=O)O1 (stereo not drawn) | 679 | 3.6% (inactive) | 0.3% (inactive) | 117 | -16.8% (inactive) | 108 | -0.611 (inactive) | -9.2e-07 (inactive) | 0.00611 (inactive) | -19% (inactive) | -5.5% (inactive) |
| COc1ccccc1CNC(=O)N[C@@H](Cc1ccccc1)C(=O)O | 602 | 0.9% (inactive) | -15.9% (inactive) | 107 | 31.9% (inactive) | 99.5 | -0.6 (inactive) | -5.1e-05 (inactive) | 0.00621 (inactive) | 12.8% (inactive) | 22.6% (inactive) |
| O=C(Nc1cnn(Cc2ccc(F)cc2)c1)c1cnccn1 | 582 | -17% (inactive) | -7.5% (inactive) | 109 | -94.9% (inactive) | 120 | -0.504 (inactive) | -4.3e-05 (inactive) | 0.00522 (inactive) | 4.25% (inactive) | 8.05% (inactive) |
| CC(=O)Nc1ccc(OCC(O)CN2CCN(c3cccc(Cl)c3)CC2)cc1 (stereo not drawn) | 469 | 7% (inactive) | -19.8% (inactive) | 115 | -27.1% (inactive) | 115 | -0.481 (inactive) | -4.2e-05 (inactive) | 0.00626 (inactive) | 3.23% (inactive) | 21.4% (inactive) |
| Cn1c(SCC(=O)N2CCOCC2)nnc1-c1cnccn1 | 656 | 1% (inactive) | -11.1% (inactive) | 122 | -36.3% (inactive) | 114 | -0.396 (inactive) | 8e-06 (inactive) | 0.00449 (inactive) | 3.04% (inactive) | 21.7% (inactive) |
| CCOC(=O)C(CC)n1nc(C)n2c(cc3sccc32)c1=O (stereo not drawn) | 526 | 7.7% (inactive) | 14.3% (inactive) | 110 | -25.8% (inactive) | 122 | -0.567 (inactive) | -3.4e-05 (inactive) | 0.0065 (inactive) | 10.8% (inactive) | 19.7% (inactive) |
| CS(=O)(=O)N(CC(=O)NCCSCc1cccc(Cl)c1)c1ccc2c(c1)OCO2 | 233 | -4.5% (inactive) | 35.8% (active) | 96.5 | 32.5% (inactive) | 71.4 | -0.528 (inactive) | -5.8e-05 (inactive) | 0.00685 (inactive) | -12% (inactive) | 1.85% (inactive) |
| COc1cccc(C2CC(=O)Nc3c2c(=O)n(C)c(=O)n3C)c1OC (stereo not drawn) | 499 | 2.4% (inactive) | -11.6% (inactive) | 39.6 | -17.6% (inactive) | 112 | -0.536 (inactive) | 2e-06 (inactive) | 0.00679 (inactive) | -4.94% (inactive) | 16.2% (inactive) |
| O=C(CSc1ncnc2ccccc12)NCCCO | 458 | -11% (inactive) | -1.4% (inactive) | 104 | 7.4% (inactive) | 101 | -0.628 (inactive) | 8.9e-06 (inactive) | 0.00699 (inactive) | 15.3% (inactive) | 26.4% (inactive) |
| O=S(=O)(NC1CCCC1)c1ccccc1Cl | 739 | -7.3% (inactive) | -2.5% (inactive) | 111 | -21.2% (inactive) | 116 | -0.455 (inactive) | -3.7e-05 (inactive) | 0.00495 (inactive) | 7.42% (inactive) | 15.4% (inactive) |
| Clc1ccc(-n2nnnc2Sc2ncnc3sccc23)cc1 | 530 | -9% (inactive) | -12.2% (inactive) | 107 | -12.2% (inactive) | 122 | -0.528 (inactive) | -4.1e-05 (inactive) | 0.00502 (inactive) | 5.22% (inactive) | 66.8% (active) |
| CCOC(=O)c1c(C)n(OCc2ccccc2)c2ccc3c(no[n+]3[O-])c12 | 437 | 4% (inactive) | 2.1% (inactive) | 104 | 8.8% (inactive) | 111 | -0.484 (inactive) | -1e-05 (inactive) | 0.00638 (inactive) | 2.55% (inactive) | 13.2% (inactive) |
| CN(C(=O)c1ccc2c(=O)n3c(nc2c1)CCCCC3)c1ccccc1 | 588 | -10.7% (inactive) | 23.6% (inactive) | 93.9 | 63.2% (active) | 76.9 | -0.457 (inactive) | -0.000341 (inactive) | 0.00528 (inactive) | 11.2% (inactive) | 8.93% (inactive) |
| COc1cc(S(=O)(=O)n2nnc3ccccc32)c(OC)cc1Cl | 629 | -3.3% (inactive) | -68.5% (inactive) | 93 | -51.9% (inactive) | 122 | -0.382 (inactive) | 3.8e-05 (inactive) | 0.00868 (inactive) | 13.5% (inactive) | -7.7% (inactive) |
| O=C(O)c1ccccc1S(=O)(=O)NCC(O)COc1ccc(Br)cc1 (stereo not drawn) | 435 | 3.5% (inactive) | -17% (inactive) | 106 | 31.4% (inactive) | 81.4 | -0.39 (inactive) | 2.1e-05 (inactive) | 0.00443 (inactive) | 10.6% (inactive) | 14.4% (inactive) |
| Cc1ccc(O)c(C(CC(=O)N2CCCC2)c2ccccc2)c1 (stereo not drawn) | 478 | 1.6% (inactive) | 4.1% (inactive) | 103 | -33% (inactive) | 114 | -0.35 (inactive) | -4.7e-05 (inactive) | 0.00552 (inactive) | 3.98% (inactive) | 16.5% (inactive) |
| O=S1(=O)N=C(Nc2nc3c(s2)CCCC3)c2ccccc21 | 319 | -4.2% (inactive) | 5% (inactive) | 102 | -33.1% (inactive) | 111 | -0.468 (inactive) | 5.2e-05 (inactive) | 0.00562 (inactive) | -62.5% (inactive) | -97.7% (inactive) |
| CS(=O)(=O)N(Cc1ccco1)CC(O)Cn1c2ccccc2c2ccccc21 (stereo not drawn) | 314 | 3.3% (inactive) | 3.9% (inactive) | 103 | -16.4% (inactive) | 97.9 | -0.388 (inactive) | 1.5e-05 (inactive) | 0.00353 (inactive) | 13.7% (inactive) | 35.1% (inactive) |
| CCOC(=O)C1=C(c2ccccc2)NC(=O)NC1c1ccc(N(C)C)cc1 (stereo not drawn) | 363 | -0.5% (inactive) | 14.6% (inactive) | 86.7 | -131% (inactive) | 118 | -0.439 (inactive) | -4.5e-05 (inactive) | 0.00395 (inactive) | 12.6% (inactive) | 29.3% (inactive) |
| COc1ccccc1CN1CCCC(C(=O)N(C)Cc2ccccc2)C1 (stereo not drawn) | 739 | -3.4% (inactive) | 23.6% (inactive) | 99.1 | -218% (inactive) | 126 | -0.37 (inactive) | -9.6e-06 (inactive) | 0.00506 (inactive) | 7.15% (inactive) | 33.5% (inactive) |
| COCc1nnc(NC(=O)c2ccc(S(=O)(=O)N(C)c3ccccc3)cc2)o1 | 716 | 2.4% (inactive) | -2% (inactive) | 116 | -21% (inactive) | 107 | -0.575 (inactive) | 1.3e-05 (inactive) | 0.00656 (inactive) | 13.8% (inactive) | 7.35% (inactive) |
